BLM helicase inh – inhibitors of human Bloom syndrome helicase BLM; recombinant BLM DNA unwinding, fluorescence dequenching; 0.2% of 350,000 active; AID 2528; Potency, µM (top dose mostly 56.1 µM), for the others: at the highest dose activity change, negative = inhibition, usual class: inhibitors;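 also: plate controls were vehicle for no effect and no enzyme for full effect; nearly all actives have a fitted effect of over 35% in size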
L3MBTL1 inh – L3MBTL1 (human) inhibition. AlphaScreen L3MBTL1–H3K9me1 peptide binding. 0.66% of 230,000 active. Q9Y468. Potency, µM (highest dose often 57.1 µM), without a hit: top-dose activity, negative = inhibition, actives largely listed as inhibitors; also: nearly all actives have a fitted effect of over 60% in size
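L3MBTL1 (50 nM) pre-complexed 30 min with biotinylated H3(1-15)K9me1 peptide (75 nM), then compounds added for 30 min at room temperature; AlphaScreen streptavidin donor/nickel chelate acceptor beads (10 ug/mL final) read after 30 min dark incubation.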
APEX1 inh – blocks human APE1 abasic DNA cleavage | P27695 | recombinant APE1, TAMRA/BHQ-2 abasic DNA cleavage fluorescence | Potency, µM (top dose mostly 65.8 µM), inactives show at the highest dose activity change, negative = inhibition, most hits filed as inhibitors | 0.35% of 350,000 active | AID 2517;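 also: plate controls were vehicle for no effect and reference inhibitor for full effect; nearly all actives have a fitted effect of over 55% in size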
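0.75 nM APE1 + cpd, 15 min RT; start w/ 50 nM TAMRA/BHQ-2 THF-abasic dsDNA; kinetic fluor 525/598 nm ×3 reads @60 s; Δ(read3−read1); normalized to DMSO and NSC13755 control wells.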
KDM4E inh – JMJD2E (human) inhibition. JMJD2E catalytic domain, FDH-coupled NADH fluorescence (FDH is formaldehyde dehydrogenase). B2RXH2. Potency, µM (titrated, usually from 57.1 µM), for inactives: at the top dose activity change, negative = inhibition, most hits filed as inhibitors. 1.6% of 230,000 active; active = well fitted inhibition curve with a large enough effect, not every such curve was filed as active; inconclusive = small, poorly fitted or top-dose-only effect, or another doubt; inactive = no such curve, though single readings can be large or run the other way;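 also: 0% = wells with enzyme and -100% = buffer wells without enzyme; nearly all actives have a fitted effect of over 50% in size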
RECQ1 inh-1 – inhibitors of human RECQ1 DNA helicase; Potency, µM (titrated, usually from 57.3 µM), inactives show top-dose activity, negative = inhibition, most hits filed as inhibitors; RECQ1 DNA unwinding, red fluorescence kinetic read; 0.54% of 240,000 active;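 also: plate controls were vehicle for no effect and no enzyme for full effect; nearly all actives have a fitted effect of over 30% in size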
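RECQ1T1 50 nM; forked duplex (20 bp + 30-nt ss tails) 200 nM, ATP 2 mM final; pH 8.0, 2 mM MgCl2, 2.5 ug/ml poly(dI-dC); 15 min compound preincubation; discontinuous kinetic read over 2 h at RT.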
RECQ1 conf – confirmation of human RECQ1 helicase inhibitors; shares compounds with RECQ1 inh-1; Potency, µM (doses to about 229 µM), for the others: top-dose activity change, negative = inhibition, actives largely listed as inhibitors; RECQ1 helicase DNA unwinding, fluorescence; 28% of 610 active; also: nearly all actives have a fitted effect of over 45% in size
ADP FP counter – ADP displacement flagged in RECQ1 inhibitor counter-screen | shares compounds with RECQ1 inh-1 | ADP fluorescence polarization displacement counterscreen | Potency, µM (highest dose often 228 µM), without a hit: at the highest dose activity change, negative = inhibition, usual class: inhibitors | 27% of 530 active | AID 2711; also: nearly all actives have a fitted effect of over 45% in size
RECQ1 inh-2 – RECQ1 helicase inhibition confirmed, round 2; recombinant RECQ1 DNA unwinding, red fluorescence; shares compounds with RECQ1 inh-1; 15% of 1,100 active; Potency, µM (series often up to 119 µM), inactives show at the top dose activity, negative = inhibition, most hits filed as inhibitors; AID 504841; also: nearly all actives have a fitted effect of over 50% in size
An asterisk follows results filed as active; i = inactive; ? = inconclusive; . = no result shown; ! = a repeat was not active; [ ] = remark or other dose. The full list was thinned out, with hits kept by preference. Unless noted, calls follow the shape of the dose curve; as a rule, active = well fitted curve in the direction sought with a large enough effect; inconclusive = small, poorly fitted or top-dose-only effect, or another doubt; inactive = no such curve, though single readings can be large; an effect the other way counts as inactive or inconclusive. Unless noted, % is scaled to controls: 0 for no effect and ±100 for the full control effect; potency is read from the fitted curve at half-maximal effect.

SMILES | BLM helicase inh | L3MBTL1 inh | APEX1 inh | KDM4E inh | RECQ1 inh-1 | RECQ1 inh-2 | others
O=C(CNC(=O)c1ccc(S(=O)(=O)N2CCCC2)cc1)N/N=C/c1ccc(Cl)cc1Cl | 3% | -1% | -3% | 12% | -6% | . | RECQ1 conf=-7%;ADP FP counter=6%
NNc1nc(C(F)(F)F)nc2ccccc12 | -7% | . | ? | -1% | -5% | .
O=S(=O)(Nc1cc(S(=O)(=O)N2CCOCC2)ccc1N1CCOCC1)c1ccc2c(c1)OCCO2 | 2% | -18% | 0% | 1% | 0% | .
Cc1c(NS(=O)(=O)c2ccc(Cl)c(C(=O)OCC(=O)NCc3ccco3)c2)c(=O)n(-c2ccccc2)n1C | 4% | 0% | 0% | 18% | -2% | .
Cc1ccc(/C=C(\NC(=O)c2ccccc2)C(=O)NCC2CCCO2)o1 (centres undefined) | -1% | 3% | 1% | -9% | 25% | .
O=C(CSC(=S)N1CCCC1)c1cc(Br)cc(Br)c1O | -11% | . | 2% | ? | 32µM* | 50µM*
COc1ccc2c(c1)CC/C(=C\c1ccc(OC)c(Cn3cccn3)c1)C2=O | -9% | . | 3% | -22% | -1% | .
O=C1OC(C(=O)Nc2ccc(Cl)c(C(F)(F)F)c2)Cc2ccccc21 (centres undefined) | -4% | . | . | . | . | .
COc1ccc(Cl)cc1NC(=O)c1ccc2c(SCC(=O)O)c3c(nc2c1)CCCC3 | -1% | . | 46% | . | . | .
O=C(O)CCC(=O)N1CCc2cc(S(=O)(=O)NC3CCCC3)ccc21 | -1% | 5% | 18% | 3% | -8% | . | RECQ1 conf=10%;ADP FP counter=-3%
COc1ccc2[nH]cc(CCNc3ncnc4ccc(-c5ccoc5)cc34)c2c1 | -1% | . | -4% | . | ? | ?
Nc1nonc1C(=O)N1CCCC1 | 4% | 2% | -5% | -2% | 0% | .
CN(C)c1ccc(-c2nc(Nc3ccncc3)c3ccccc3n2)cc1 | -13% | . | 5% | ? | ? | ?
O=C(Nc1c2c(nc3ccccc13)CCCC2)c1cccc([N+](=O)[O-])c1 | -3% | 3% | 2% | 1% | -13% | .
Cn1nnc(NC(=O)c2ccc3ccccc3c2)n1 | -13% | -26% | -6% | 472% | -5% | .
O=C(N/N=C/c1ccc[nH]1)c1ccccc1O | -4% | -1% | 18% | -8% | 3.5µM* | . | RECQ1 conf=8%[114 µM];ADP FP counter=14%[91.9 µM]
CC1(C)CC(=O)C(N=Nc2cc(Cl)c(Cl)c(Cl)c2)=C(O)C1 | 1% | . | 25% | 0% | -9% | .
COC(=O)COc1ccccc1/C=C1/NC(=O)NC1=O | 2% | -16% | 1% | -1% | i | .
COc1ccccc1Nc1nnc(SCC(=O)N2CCCC2=O)s1 | -1% | 1% | 1% | 6% | -11% | .
COc1ccccc1-n1c(SCC(=O)O)nnc1-c1ccc(S(=O)(=O)N2CCCCC2)cc1 | 0% | . | 3% | -22% | -1% | . | RECQ1 conf=3%;ADP FP counter=2%
COc1ccc(C(CC(=O)N2CCCC2)c2c(OC)cc(OC)c3c(-c4ccccc4)cc(=O)oc23)cc1 (centres undefined) | ? | . | 10µM* | ? | 13µM* | 20µM*
O=C1/C(=C/c2ccco2)SC(=S)N1c1cccnc1 | 32µM* | 3.2µM* | 4µM* | ? | 8.9µM* | . | RECQ1 conf=50µM*;ADP FP counter=50µM*
Cc1cc(=O)[nH]c(SCC(=O)/C=C2\N(C)c3ccccc3C2(C)C)n1 | 1% | -2% | -11% | ? | 32µM* | -50%
CCCCN(CCCC)Cc1ccc(C(=O)NNC(=O)Nc2ccccc2)o1 | -3% | . | 4% | -10% | -1% | .
CN1/C(=C\C(=S)NC(=O)c2ccccc2Cl)C(C)(C)c2ccccc21 | -4% | ? | -5% | -3% | 25µM* | ?
SMILES | BLM helicase inh | L3MBTL1 inh | APEX1 inh | KDM4E inh | RECQ1 inh-1 | RECQ1 inh-2 | others
COc1cc(-c2nc3n(n2)C(c2ccncc2)C2=C(CCCC2=O)N3)cc(OC)c1OC (centres undefined) | -4% | . | 22% | 1% | 28µM* | 1%
COc1ccccc1NC(=O)N1CCN(c2ccc3nnc(-c4ccc(F)cc4)n3n2)CC1 | 46% | . | -4% | -28% | -1% | .
CC(/C=C1\SC(=S)N(CC(=O)O)C1=O)=C\c1ccccc1 | -10% | 0% | 10% | -1% | -9% | .
Cc1cc(C)cc(C(=O)NCC(=O)OCC(=O)N(C)C2CCS(=O)(=O)C2)c1 (centres undefined) | 6% | 11% | -1% | -7% | -14% | .
COCCn1c(C)cc(C(=O)CSc2nnc(C)s2)c1C | 3% | . | ? | -3% | 5% | .
Cc1nc(C(=O)Nc2cccc(Cl)c2)nn1-c1cc(OC(C)C)c(Cl)cc1Cl | -9% | -13% | -4% | -20% | 35µM* | -13%
Cc1ccc(NCC(=O)N/N=C\C(Br)=C\c2ccccc2)cc1 | -4% | . | -8% | -7% | -4% | .
COc1ccc(Cn2cccc(NC(=O)Nc3cccc(OC)c3)c2=O)cc1 | -11% | . | -1% | ? | ? | -17%
Brc1cccc(C2Nc3cccc4cccc(c34)N2)c1 | -4% | . | -2% | . | . | .
Cc1cc(OCC(=O)O/N=C(\N)c2ccccc2)cc(C)c1Cl | -8% | 3% | -12% | -1% | 21% | .
Cc1cc(C)nc(CCNC(=O)CC2C(=O)NCCN2Cc2ccc(F)cc2Cl)n1 (centres undefined) | -5% | . | 2% | . | . | .
CC1CCCN(C(=S)SCC(=O)c2cc(Br)cc(Br)c2O)C1 (centres undefined) | -8% | -15% | -7% | ? | ? | -20%
O=C(CCc1ccc(O)cc1)c1c(O)cc(O)cc1O | -15% | . | -6% | 32µM*! | 13µM*! | -13%
Cc1cc(C)cc(N=C2NC(=O)/C(=C/c3cccs3)S2)c1 | -3% | -10% | -4% | -18% | -10% | .
CCOC(=O)C(C)Oc1cccc2c(=O)n(CC(=O)Nc3ccc4c(c3)OCCO4)ccc12 (centres undefined) | -11% | 4% | 14% | ? | -9% | .
COc1cc(/C=N/N2C(=O)CSC2=S)ccc1O | -1% | . | 4% | 3% | ? | ?
